From PubChem BioAssay
Sampled rows, rich in hits. Any-hit rate of the full collection: about 6.5%.
HCMV antiviral – qHTS Assay for inhibitors of the human cytomegalovirus (HCMV) | AID 1259415, 2018 | HFF cells, HCMV-luciferase reporter, 72 h; active compounds read low | 410,000 tested, 4.5% active | activity change, negative = inhibition, % at 57.5 µM; in the data active = activity change below about -60%; inconclusive = no clear call, values can overlap the other calls; inactive = above about -39%
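After 16 h attachment at 37C, HFF cells received test compound and HCMV-luciferase (1 PFU/cell); reporter luminescence read 72 h later, data normalized against buffer-only and known inhibitor Salinomycin.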
Marburg entry inh – qHTS for inhibitors of binding or entry into cells for Marburg Virus. Marburg virus pseudotyped entry inhibition, cell reporter. Potency, µM (titrated, usually from 37.8 µM), for inactives: top-dose activity change, negative = inhibition, hits mostly inhibitors. 300,000 tested, 1.8% active. AID 540276, 2011; calls by dose curve; tested in HEK293 cells; also: potency is read from the fitted curve at half-maximal effect
FMDV antiviral – High Throughput Screening for Foot and Mouth Disease Virus Antivirals. 410,000 tested, 1.2% active. Potency, µM (titrated, usually from 57.9 µM), without a hit: top-dose activity change, negative = inhibition, most hits filed as inhibitors. AID 1159524, 2015. FMDV antiviral cell-based qHTS; calls by dose curve; tested in HEK293T cells; also: read-out not given here; potency is read from the fitted curve at half-maximal effect; nearly all actives have a fitted effect of over 45% in size
VACV Venus inh – qHTS for Stage-Specific Inhibitors of Vaccinia Orthopoxvirus: Venus Reporter Primary qHTS; Vaccinia virus Venus reporter expression, fluorescence; Potency, µM (highest dose often 36.5 µM), without a hit: at the top dose activity change, negative = inhibition, most hits filed as inhibitors; 330,000 tested, 0.46% active; AID 720580, 2013; calls by dose curve; tested in A549 cells; also: potency is read from the fitted curve at half-maximal effect; nearly all actives have a fitted effect of over 30% in size
Lassa entry inh – qHTS for Inhibitors of binding or entry into cells for Lassa Virus; Potency, µM (series often up to 37.9 µM), without a hit: at the highest dose activity change, negative = inhibition, usual class: inhibitors; Lassa virus pseudotype entry inhibition, cell reporter; 300,000 tested, 1.2% active; calls by dose curve; tested in HEK293 cells; also: potency is read from the fitted curve at half-maximal effect; nearly all actives have a fitted effect of over 50% in size
VACV mCherry inh – qHTS for Stage-Specific Inhibitors of Vaccinia Orthopoxvirus: mCherry Reporter Primary qHTS; Vaccinia virus mCherry reporter infection, fluorescence; Potency, µM (doses to about 36.5 µM), for the others: at the top dose activity change, negative = inhibition, most hits filed as inhibitors; 310,000 tested, 0.63% active; calls by dose curve; tested in A549 cells; also: potency is read from the fitted curve at half-maximal effect; nearly all actives have a fitted effect of over 35% in size
* = called active by the depositor; i = inactive; ? = inconclusive; nt = not tested or not shown; [ ] = dose if it differs, or a comment. % is scaled to controls: 0 for no effect and ±100 for the full control effect.

SMILES | HCMV antiviral | Marburg entry inh | FMDV antiviral | VACV Venus inh | Lassa entry inh | VACV mCherry inh
COc1ccc(/C=C/c2c([N+](=O)[O-])c(=O)n(C)c(=O)n2C)cc1O | -103* | ? | ? | nt | -24% | nt
S=C(NCc1ccccc1)Nc1cccc(Cl)c1 | -84* | -35% | 62% | -14% | -1% | -7%
Cc1ccccc1C(=O)Nc1ccc2c(C#N)c3nc4ccccc4nc3n2c1 | -65* | -17% | ? | 271% | 0% | 67%
COc1ccc(N2CCN(C(c3ccccc3)c3nnnn3Cc3ccccc3)CC2)cc1 (centres undefined) | nt | nt | nt | -21% | nt | -16%
CCC1(c2ccc(F)cc2)NC(=O)N(CC(=O)c2cc(C)n(C3CC3)c2C)C1=O (centres undefined) | -11 | -2% | -10% | -19% | ? | -4%
OCCNCCc1c[nH]c2ccc(OCc3ccccc3)cc12 | -60* | 0% | 0% | nt | nt | nt
COc1ccc(S(=O)(=O)N2c3ccccc3OCC2c2ccccc2)cc1 (centres undefined) | ? | ? | 13µM* | nt | -23% | nt
O=S1(=O)CCOCCCN1Cc1cccc(Cl)c1 | nt | nt | nt | -20% | nt | -26%
CN(C)CCC(O)(c1ccccc1)c1ccccc1 | nt | ? | nt | -11% | -1% | i
O=C(N/N=C1/CCSC1)c1cc(Br)ccc1O | -38 | -1%[14.2 µM] | 40% | 0% | 8% | 11%
COc1ccc(NC(=O)CN(C)C(=O)CSCc2ccc(C)cc2)cc1 | 31 | 3% | -13% | -18% | -17% | -26%
COc1ccc(C(c2nnnn2-c2ccc(OC)cc2)N2CCC(n3c(=O)[nH]c4ccccc43)CC2)cc1 (centres undefined) | -61* | nt | ? | -14% | nt | -26%
Brc1ccc2[nH]c3nc(SCCN4CCOCC4)nnc3c2c1 | 4 | ? | ? | -15% | 0.5µM* | -4%
CC(C)CNc1ncnc2c1ncn2[C@H]1CN(Cc2ccncc2)C[C@@H](CO)O1 | -35 | nt | -13% | 5% | nt | 26%
Cc1cc(C)n(Cc2ccc(C(=O)O)cc2)n1 | -65* | 8% | nt | -15% | 4% | i
Cc1c(Cl)cccc1NS(=O)(=O)c1ccc(NS(=O)(=O)c2ccc3c(c2)OCCO3)cc1 | -106* | 1%[46.1 µM] | 3% | -6% | -11%[46.1 µM] | 3%
CCOc1ccc(-n2c(CC)nc3ccccc3c2=O)cc1 | -87* | -2% | -22% | -16% | -2% | i
CC1=C(c2ccc(C)c(C)c2)S(=O)(=O)N=C1N1CCC(C(=O)NCCc2ccc(Cl)cc2)CC1 | -18 | 4µM* | -7% | -16%[7.34 µM] | nt | -9%[7.34 µM]
Oc1ccc(CN2CCN(c3ccccc3)CC2)c2cccnc12 | nt | ? | -21% | -22% | ? | -27%
CN(C)CCNc1ccc(-c2nn(C)c(=O)c3ccccc23)cc1[N+](=O)[O-] | 3 | ? | 4% | -15% | -2%[46.1 µM] | -13%
COc1cccc2sc(=NC(=O)CS(=O)(=O)c3ccc(F)cc3)n(C)c12 | -19 | -4% | ? | -7% | -1% | -17%
CCOc1ccccc1NC(=O)CCN(c1ccc(C)cc1)S(=O)(=O)c1ccccc1 | ? | 14µM* | 3% | -12% | ? | -10%
COc1ccc(C(=O)c2cn(Cc3cccc(C)c3)c3cc4c(cc3c2=O)OCO4)cc1 | -35 | 25%[46.1 µM] | -24% | -10% | 18%[46.1 µM] | -10%
Cc1ccc(C)c(S(=O)(=O)N2CCN(Cc3ccc(O)c4ncccc34)CC2)c1 | -100* | 7.3µM* | -5% | ? | 9.2µM* | ?
COc1ccccc1CNc1ncnc2sc(C(=O)N(C)C(C)C)c(C)c12 | nt | nt | -11% | -12% | nt | -17%
SMILES | HCMV antiviral | Marburg entry inh | FMDV antiviral | VACV Venus inh | Lassa entry inh | VACV mCherry inh
COc1ccc2[nH]c3c(c2c1)CCNC3=O | -25 | nt | 8% | nt | nt | nt
Cc1cc(C(=O)CN2C(=O)NC3(CCCc4sccc43)C2=O)c(C)n1-c1ccc(Cl)cc1 (centres undefined) | -62* | ? | 7% | -16% | ? | i
c1ccc(CN2CCN(c3ncnc4c3[nH]c3ccccc34)CC2)cc1 | -106* | ? | 10µM* | ? | ? | 7.1µM*
Clc1ccccc1CN1CCC(Cc2ccccc2)CC1 | -101* | ? | -2% | -17% | -4% | -23%
Cc1cc(C)c(OCC(=O)N2CC=C(c3ccccc3)CC2)c(C)c1 | -67* | nt | 0% | nt | nt | nt
O=C(CCCCCn1nnc2ccccc2c1=O)Nc1ccccc1Cl | 5 | -6% | -1% | -9% | 7% | -17%
COC(=O)[C@]1(C#N)CC(=O)N([C@H](c2ccccc2)[C@@H](O)c2ccccc2)[C@@H]1c1ccccc1 | -18 | nt | nt | nt | nt | nt
Nc1c(C(=O)NCCN2CCOCC2)c2nc3ccccc3nc2n1-c1ccccc1 | -69* | -30% | -24% | 0% | ? | -13%
CCOc1ccc(C(=O)c2cc([N+](=O)[O-])ccc2N2CCOCC2)cc1 | -90* | ? | ? | ? | ? | ?
CC(=O)N1CCC(N(Cc2ccc(C)o2)C(=O)Nc2ccc(C)cc2)CC1 | 28 | nt | 1% | 12% | 0%[46.1 µM] | 3%
Fc1ccc(N2Cc3ccccc3-n3nncc3C2)cc1 | -104* | nt | -12% | -9% | nt | 7%
COc1ccccc1C(=O)COC(=O)c1cc([N+](=O)[O-])ccc1N1CCOCC1 | -12 | ? | 7% | -8% | -10% | i
CCC(=O)Nc1ccc(C(=O)Cn2ncc(Cl)c(Cl)c2=O)cc1 | -103* | nt | -16% | nt | nt | nt
CN1CCN(c2ccc3sc(-n4ccc5ccccc54)nc3c2)CC1 | -104* | nt | ? | -16% | nt | -14%
CC/C(=N\N=C1\SC(C)C(=O)N1Cc1ccco1)c1ccccc1 (centres undefined) | -1 | 7% | -22% | -18% | -17% | -15%
Cc1cccc(C)c1-n1nnnc1C(c1cccs1)N1CCC(n2c(=O)[nH]c3ccccc32)CC1 (centres undefined) | -77* | nt | ? | -17% | nt | 10%
O=C1c2cccc(O)c2C(=O)c2c(O)cc(CO)cc21 | nt | nt | -15% | 27% | nt | 32%
O=C(c1cnn(-c2nccc(-c3ccccc3F)n2)c1C1CC1)N1CCN(CCO)CC1 | nt | nt | -2% | -11% | nt | -9%
Cc1cccc(NC(=O)c2cc(Cl)ccc2[N+](=O)[O-])c1 | -83* | ? | -10% | ? | -9% | 6.3µM*
